# Mito fusion act = mitochondrial division inhibition or fusion activation; S. cerevisiae fusion-defective mutant growth rescue, CellTiterGlo 48 h; Potency, µM (series often up to 46.1 µM), most hits filed as activators; 0.23% of 320,000 active; AID 485298; further: nearly all actives have a fitted effect of over 45% in size
#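 S. cerevisiae fusion-defective temperature-sensitive mutants (e.g. fzo1-1, mgm1-5) grown 48 h at 37C in YPEG (ethanol/glycerol non-fermentable) medium with 23 nl compound per well; growth rescue read as CellTiterGlo luminescence.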
# FUS suppressor = rescues growth of FUS-expressing yeast; S. cerevisiae FUS-expressing, growth rescue, OD600, 24 h; Potency, µM (highest dose often 76.6 µM), most hits filed as activators; 0.24% of 390,000 active; further: nearly all actives have a fitted effect of over 55% in size
#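 Galactose (2%) drives FUS expression in yeast precultured in raffinose; seeding density OD 0.005. Test compounds incubated 24hr at 30C and 99% humidity before absorbance at 600 nm was measured.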
# TDP-43 yeast inh = rescues yeast growth from TDP-43 toxicity; AID 652104; 1.8% of 410,000 active; TDP-43 expressing yeast growth rescue, BacTiter-Glo, 24 h; Potency, µM (top dose mostly 46.1 µM), usual class: activators; further: nearly all actives have a fitted effect of over 50% in size
#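 Yeast cells expressing TDP-43 under galactose induction are exposed to compounds for 24 hr at 30 deg C. BacTiter-Glo luminescence measures growth, so protective compounds score as activators.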
# Abeta rescue = restores growth of yeast expressing A-beta42 peptide | yeast expressing A-beta42, growth rescue, OD600, 48 h; response scale: 0% DMSO, 100% iron-clioquinol control | Potency, µM (titrated, usually from 46.1 µM), usual class: activators | 0.063% of 410,000 active | AID 1347071; further: nearly all actives have a fitted effect of over 55% in size
#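 Yeast A-beta toxicity model in growth medium with pinned compounds, 48 h at 30 C; growth read as absorbance at 600 nm. Normalized to FeCl3/clioquinol equimolar mix (positive) and DMSO (negative).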
# aSyn rescue = rescues yeast growth from alpha-synuclein toxicity; Yeast expressing alpha-synuclein, growth rescue, BacTiter-Glo, 24 h; Potency, µM (series often up to 46.1 µM), most hits filed as activators; 0.14% of 370,000 active; further: nearly all actives have a fitted effect of over 65% in size
#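 Screening used galactose-induced yeast with toxic alpha-synuclein levels, exposed to compound for 24 hr at 30 deg C. Cell growth, read with BacTiter-Glo luminescence, gave the measured signal.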
# Numbers stand for hits; – = inactive; ? = inconclusive; · = not tested or not shown; [ ] = dose if it differs, or a comment. Hits are enriched below; roughly 2.2% of the tested compounds scored in any of these assays. The call rests on the fitted dose curve; in most records, active means well fitted curve in the direction sought with a large enough effect; inconclusive means small, poorly fitted or top-dose-only effect, or another doubt; inactive means no such curve, though single readings can be large; an effect the other way counts as inactive or inconclusive.
SMILES,Mito fusion act,FUS suppressor,TDP-43 yeast inh,Abeta rescue,aSyn rescue
O=C(N/N=C/c1c(O)ccc2ccccc12)C(=O)N1CCCC1,·,–,–,?,22µM
S=C1SCN(Cc2cccs2)CN1Cc1cccs1,·,–,11.2µM,–,–
COc1cc2c(C(=O)N3CCN(c4ccc(C)cc4)C(C)C3)cn(CC(C)C)c(=O)c2cc1OC (stereo not drawn),·,?,35µM,–,·
CCn1c2ccccc2c2cc(/C=C(/C#N)C(N)=S)ccc21,·,·,31.6µM,–,–
c1ccc2cc(Cn3ccc4ccc(-c5ccc6ccn(Cc7ccc8ccccc8c7)c6c5)cc43)ccc2c1,·,–,·,·,·
CC1(C)NC(=O)N(CCCCOc2ccc(Cl)cc2)C1=O,–,–,–,–,–
Cc1ccc(C(=O)Nc2nc3c(s2)CCCC3)o1,–,–,14µM,–,–
CS(=O)(=O)c1ccc(C(=O)OCC(=O)N2CC(=O)Nc3ccccc32)cc1[N+](=O)[O-],·,·,·,·,–
CC1=Nc2cc(C(=O)O)ccc2Sc2ccc(C)cc21,–,–,13µM,–,–
Cc1cc(N2CCN(c3cccc(C)c3C)CC2)n2cnnc2n1,·,–,22µM,–,·
c1ccc2cc3[nH]c(CNc4nc(N5CCOCC5)nc5c4ncn5-c4ccsc4)nc3cc2c1,·,14µM,·,·,·
CCOC(=O)c1sc(=S)n(-c2ccc(OC)cc2)c1C,–,–,20µM,–,–
Cc1ccc(Cl)cc1-n1ncc2c(NC3CCCCCC3)ncnc21,·,–,14.1µM,–,·
Nc1cc(C(=O)c2ccccc2)ccc1[N+](=O)[O-],–,–,8.91µM,–,–
COc1ccc(C(=O)NCC(=O)OCC(=O)c2ccccc2Br)cc1OC,·,–,–,–,–
COc1ccc(C(=O)/C=C/C(=O)N(Cc2ccc(F)cc2)C(C(=O)NC2CCCCC2)c2ccncc2)c(O)c1 (stereo not drawn),?,·,20µM,–,25µM
Cc1cc(N2CCOCC2)nc(SCc2ccc(Cl)cc2Cl)n1,–,?,35µM,–,–
CCc1ccc2nc(N3CCN(C(=O)c4ccccc4)CC3)sc2c1,·,–,11.2µM,–,·
Cc1cccc(NC(=S)N2CCC(c3nc4ccccc4o3)CC2)c1,–,?,–[0.397 µM],15.8µM,–
O=C(Cn1c(-c2cccs2)cc2ccccc21)NCc1ccccc1Br,·,–,–,–,·
O=C(CCl)Nc1cccc(-c2cnc3ccccc3n2)c1,–,–,12.6µM,–,–
C=CCNc1nc(-c2cc3ccccc3o2)cs1,–,·,12.6µM,–,–
CC(Oc1ccccc1)C(=O)Nc1ccc(C(=O)OCc2cc(=O)n3nc(C(C)C)sc3n2)cc1 (stereo not drawn),·,–,–,–,·
Cc1cc(C)cc(C(=O)Oc2cc(C)[nH]c(=O)c2[N+](=O)[O-])c1,–,–,?,·,–
COc1cccc(-c2nc(CCl)cs2)c1,–,–,11µM,–,–
SMILES,Mito fusion act,FUS suppressor,TDP-43 yeast inh,Abeta rescue,aSyn rescue
Cc1sc2ccccc2[n+]1C,·,·,·,·,–
COc1ccc(SCc2cc(=O)c3cc(Cl)ccc3[nH]2)cc1,·,–,–,–,·
O=C1CC(c2cc(Br)ccc2F)c2cc3c(cc2N1)CCC3 (stereo not drawn),–,–,–,–,4.5µM
COC(=O)N/N=C/c1ccc(-c2ccccc2Cl)o1,–,–,20µM,–,–
C/C(=C\c1ccccc1)C(=O)Nc1nccs1,?,–,11.2µM,–,–
Cc1cccc(N2CCN(S(=O)(=O)c3cc(Br)cc4c3N(C(=O)C3CC3)CC4)CC2C)c1 (stereo not drawn),·,–,–,–,·
CCCOc1ccc(CSCCNC(=S)Nc2ccccc2)cc1,–,–,–,?,–
CCCCC(=O)NNC(=S)NC(=O)CCC,–,–,–,?,25µM
CCN(CC)CCCNC(=O)c1oc(=O)c2ccccc2c1-c1ccc(C)cc1,·,–,·,·,·
COc1ccc2c(c1)c1nnc(SCC(=O)N3C(C)CCCC3C)nc1n2C (stereo not drawn),–,–,14µM,–,–
COc1ccc(C/C(=N\O)c2ccc(OC)cc2)cc1,–,–,14.1µM,–,–
CN=c1sc2c(n1C)C(=O)c1ccccc1C2=O,·,·,11µM,–,–
Cn1cc([N+](=O)[O-])c(C(=O)Nc2sc3c(c2C#N)CCC3)n1,11.2µM,–,–,–,–
COc1ccc(Br)c(C(=O)Nc2cc3c(cc2N2CCCC2)n(C)c(=O)c(=O)n3C)c1,·,–,–,–,·
CN(C)/[N+]([O-])=N/Oc1cc(F)c([N+](=O)[O-])cc1[N+](=O)[O-],·,·,·,·,–
CC(C)Oc1cccc(C(=O)N/N=C/c2coc3ccccc3c2=O)c1,–,–,–,–,–
CCCCN(CCCC)S(=O)(=O)c1ccc(C(=O)Nc2nnc(CSC)o2)cc1,–,–,–,–,?
C[C@H]1[C@@H](OC(=O)Nc2ccc(C#N)cc2)CC[C@@]23CCCN2C(=O)CCC[C@@H]13,·,–,·,·,·
COC(=O)c1cc2oc3ccccc3c2n1Cc1ccccn1,–,–,13µM,–,–
CCCc1cc(=O)[nH]c(Nc2ccc(C(=O)O)cc2)n1,·,–,–,–,·
C=Cn1cc[n+](CC(=O)c2ccc(Br)s2)c1,–,–,–,–,–
CC(=O)Nc1ccc(-c2ccnc3c2CC(C)(C(=O)Nc2cccc(C(C)=O)c2)O3)cc1 (stereo not drawn),·,–,–,–,–
Cn1c(SCc2ccc(Br)cc2)nnc1-c1cccs1,–,–,14.1µM,–,–
Cc1ccc(Nc2nc(N)nc(CSc3nc4ccccc4s3)n2)cc1,–,–,?,–,–
CCOC(=O)Cc1csc(NC(=O)c2ccc3ncsc3c2)n1,–,–,14µM,–,–
SMILES,Mito fusion act,FUS suppressor,TDP-43 yeast inh,Abeta rescue,aSyn rescue
CCc1ccccc1NC(=S)NCCSc1ccc(Cl)cc1,–,–,13µM,–,–
O=c1c2c3c(sc2nnn1CCCCOc1ccc(Cl)cc1)CCCC3,·,–,–,–,·
COc1ccc(CCNCc2c(C(=O)O)c(C)n(Cc3ccccc3C)c2C)c(OC)c1,·,–,–,–,·
CCCOC(=O)c1cccc(Nc2nc(CCC)cc(=O)[nH]2)c1,·,?,17.8µM,–,·
O=C(OCc1csc(-c2ccccc2)n1)c1ccc(O)cc1,–,–,10µM,–,–
Cc1csc(NC(=O)Cc2ccc(Cl)cc2)n1,·,–,?,–,–
Cc1ccc(C)c(N2CCN(C(=O)CCS(=O)(=O)c3ccc4c(c3)CCN4C(=O)C3CC3)CC2)c1,11µM,–,–,–,–

# Compound activity as filed in PubChem.
